Laboratory results published in PubChem BioAssay AID1529 (NMMLSC, 2009).
Hit rate of the full screen: of about 290,000 compounds, about 4,200 (1.4%) were called active. For the sample, actives were picked, then their nearest neighbours and some compounds at random. Unmarked numbers belong to inactive results.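 How the source made its calls: active means binding response more than 3 SD above or below the average of its plate-row segment, actives on both sides; inconclusive means wells at one plate position flagged as instrument error; inactive means the rest.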

Each molecule was assayed against Mitogen-activated protein kinase kinase kinase 3 (Homo sapiens) (UniProt Q99759) (assay: modulators of MEKK3-MEK5 PB1 binding, primary screen, biochemical, wildtype MEKK3, multiplex bead flow cytometry, Alexa488-MEK5 (AID 1529;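 further: Alexa488 bead fluorescence after subtracting the streptavidin-only scavenger bead signal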)). Details: bead-based flow cytometry, Alexa488-MEK5 binding to MEKK3; at 10 µM; actives lie on both sides; 0 = blocked by unlabeled MEK5, 100 = vehicle.
Mitogen-activated protein kinase kinase kinase 3 (Homo sapiens), sequence (Q99759 whole entry, looked up): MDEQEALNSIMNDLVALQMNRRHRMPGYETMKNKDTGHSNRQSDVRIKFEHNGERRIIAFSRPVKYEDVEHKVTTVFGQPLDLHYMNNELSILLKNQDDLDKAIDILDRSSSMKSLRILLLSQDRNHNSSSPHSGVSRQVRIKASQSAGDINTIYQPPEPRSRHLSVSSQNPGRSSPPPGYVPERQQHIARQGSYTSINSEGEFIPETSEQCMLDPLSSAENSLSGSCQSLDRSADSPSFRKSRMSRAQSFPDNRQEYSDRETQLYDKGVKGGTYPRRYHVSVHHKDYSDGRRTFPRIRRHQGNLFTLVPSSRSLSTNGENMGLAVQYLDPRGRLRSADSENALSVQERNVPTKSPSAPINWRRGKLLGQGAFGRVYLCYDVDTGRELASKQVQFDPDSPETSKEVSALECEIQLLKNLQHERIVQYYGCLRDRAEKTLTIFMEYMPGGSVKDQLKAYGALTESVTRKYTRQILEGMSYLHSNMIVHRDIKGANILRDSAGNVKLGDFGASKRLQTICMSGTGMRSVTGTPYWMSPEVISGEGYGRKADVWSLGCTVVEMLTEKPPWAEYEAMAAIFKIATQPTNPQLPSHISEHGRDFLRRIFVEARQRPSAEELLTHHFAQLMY
For `Cc1nc(-c2ccccc2)sc1C1(C)CC(c2cccnc2)=NO1` (stereo not drawn), the binding response (% of control) was 104%.
`COc1ccc(CN2CC[C@H]3C=CC[C@@H](C(=O)N4CCOCC4)[C@H]3C2=O)cc1OC` gave a binding response (% of control) of 98%.
Work on `COc1ccc(C(C(=O)NC(C)(C)C)N(Cc2ccc(F)cc2)C(=O)CCC(=O)Nc2cc(C)on2)cc1` (stereo not drawn) yielded a binding response (% of control) of 100%.
For `Cc1cccc(NC(=O)c2cc([N+](=O)[O-])ccc2N2CCN(C)CC2)c1`, the binding response (% of control) was 105%.
`CC(=O)c1c(C)oc2ccc(NS(=O)(=O)c3ccccc3)cc12` showed a binding response (% of control) of 101%.
With `CN(C)CCOCCOc1ccc(Cl)c2ccccc12` the binding response (% of control) was 78%.
In the case of `CNC(=O)/C(=C\C=C\c1ccccc1)NC(=O)c1ccc([N+](=O)[O-])cc1`, the binding response (% of control) is reported as 73% [inhibitor] (active).
With `CSc1ncccc1C(=O)NC1CCCCCC1` the binding response (% of control) was 102%.
In the case of `COc1cccc2sc(N(CCCN(C)C)C(=O)CCS(=O)(=O)c3ccccc3)nc12`, the binding response (% of control) is reported as 97%.
Molecule `CCOCCCN(C)C1CCN(C(=O)c2oc3ccccc3c2NC(=O)Cc2cccc([N+](=O)[O-])c2)CC1` has a binding response (% of control) of 99%.
`CCn1c(=O)c2cc(C(=O)Nc3cccc(C(C)=O)c3)sc2c2ccccc21` gave a binding response (% of control) of 106%.
`COc1ccc(S(=O)(=O)N(C)CC(=O)N2CCCC2)cc1` was tested, and the binding response (% of control) was 101%.
With `CCCc1nc2c(c(=O)c3ccccc3n2C)c(=O)n1-c1cc(C)cc(C)c1` the binding response (% of control) was 101%.
With `O=C(NCCC1=CCCCC1)c1ccc(Cl)c([N+](=O)[O-])c1` the binding response (% of control) was 153% (active).
`CCn1cc(/C=C(\NC(=O)c2ccc(C)cc2)C(=O)NCCN2CCOCC2)c2ccccc21` was tested, and the binding response (% of control) was 102%.
`CC1(C)Cc2cccc(OCC(=O)N3CCN(c4ccc([N+](=O)[O-])cc4)CC3)c2O1` was tested, and the binding response (% of control) was 59% [inhibitor] (active).
`COc1ccc(N2CCN(C(=O)c3cccs3)CC2)cc1` showed a binding response (% of control) of 97%.
For `O=c1[nH]c(=S)[nH]c2[nH]c(=S)[nH]c12`, the binding response (% of control) was 48% [inhibitor] (active).
For `CCn1c(NCCc2ccc(OC)c(OC)c2)nc2c1c(=O)n(C)c(=O)n2C`, the binding response (% of control) was 103%.
`FC(F)Oc1ccc(NC(=S)NCc2ccco2)cc1Cl` was tested, and the binding response (% of control) was 99%.
`Cc1cc(C)nc(NS(=O)(=O)c2ccc(N3C(=O)C4CCCCC4C3=O)cc2)n1` (stereo not drawn) gave a binding response (% of control) of 101%.
For `C=CCOc1cccc(C2NC(=O)c3ccccc3O2)c1` (stereo not drawn), the binding response (% of control) was 91%.
`C#CCOc1ccccc1/C=C1/C(=O)ON=C1C` gave a binding response (% of control) of 110%.
`COc1ccc(C(=O)NC(=S)NC2CCCCC2)cc1` was tested, and the binding response (% of control) was 106%.
With `Cc1c(C(C)(C)O)[nH]c2ccc(C#N)cc12` the binding response (% of control) was 103%.
`Cc1cc(=O)cc(C)n1-c1ccc(Cl)c(Cl)c1` was tested, and the binding response (% of control) was 96%.
`O=C(CN(c1cc(C(F)(F)F)ccc1Cl)S(=O)(=O)c1ccccc1)NCc1cccnc1` gave a binding response (% of control) of 101%.
Work on `O=C(Nc1c2c(nn1-c1cccc(Cl)c1)CS(=O)(=O)C2)c1cccs1` yielded a binding response (% of control) of 82%.
In the case of `COc1ccc2c(c1)C(=C(C#N)C#N)C(=O)N2CCc1ccccc1`, the binding response (% of control) is reported as 96%.
With `O=C(c1cccs1)N(Cc1cc2ccccc2[nH]c1=O)CC1CCCO1` (stereo not drawn) the binding response (% of control) was 99%.
For `O=C(O)/C(=C/c1cccnc1)NC(=O)c1ccccc1`, the binding response (% of control) was 156% (active).
`CCOCCCN(C)C1CCN(C(=O)c2oc3ccccc3c2NC(=O)COc2cccc(C)c2)CC1` gave a binding response (% of control) of 105%.
Molecule `CCOc1ccc(C(=O)Nc2cc(OC)ccc2OC)cc1` has a binding response (% of control) of 97%.
For `O=C(Nc1ccccc1)/C(=C/c1ccc([N+](=O)[O-])cc1)NC(=O)c1ccccc1`, the binding response (% of control) was 111%.
For `CC1CCN(C2=NC(=O)/C(=C/c3cn[nH]c3-c3ccccc3)S2)CC1`, the binding response (% of control) was 130% (active).
In the case of `Cc1ccc(O)c(/C=N/NC(=O)COc2ccc3c(C)cc(=O)oc3c2)c1`, the binding response (% of control) is reported as 99%.
`N#C/C(=C\C1=C(N2CCOCC2)C(=C\c2ccccc2)/CC1)C(=O)Nc1ccccc1F` was tested, and the binding response (% of control) was 8% [inhibitor] (active).
`CN(CC(=O)Nc1ccc(F)cc1)C(=O)c1ccc(-c2ccc(Cl)cc2)o1` showed a binding response (% of control) of 105%.
Molecule `Cc1csc(NC(=O)CSc2ccc(-c3ccc(F)cc3)nn2)n1` has a binding response (% of control) of 100%.
With `Cc1noc(C)c1C(=O)OCC(=O)/C=C1\N(C)c2ccccc2C1(C)C` the binding response (% of control) was 100%.
Molecule `NC(=O)C1=C[C@@H](c2ccc3c(c2)OCO3)C[C@@H](OCCCCO)O1` has a binding response (% of control) of 102%.
In the case of `NC(=O)C1CCN(C(=O)CC2C(=O)NCCN2Cc2cccc(Oc3ccccc3)c2)CC1` (stereo not drawn), the binding response (% of control) is reported as 101%.
In the case of `Cc1ccc(N(CCC(=O)O)S(=O)(=O)c2cccc(C(F)(F)F)c2)cc1`, the binding response (% of control) is reported as 3% [inhibitor] (active).
Molecule `O=C(Cc1ccccc1)Nc1cccc(NC(=O)c2ccccc2)c1` has a binding response (% of control) of 98%.
`CS(=O)(=O)Nc1cccc(C2=NN(S(=O)(=O)c3ccccc3)C(c3cccs3)C2)c1` (stereo not drawn) was tested, and the binding response (% of control) was 95%.
`CC(=O)N1CCN(S(=O)(=O)c2ccc(C)c([N+](=O)[O-])c2)C1C(C)C` (stereo not drawn) was tested, and the binding response (% of control) was 128% (active).
`CCCNC(=O)CCn1nc(-c2ccccc2)c2ccccc2c1=O` was tested, and the binding response (% of control) was 94%.
`CCc1nnc(SCc2cccc(F)c2)nc1CC` showed a binding response (% of control) of 101%.
